Results filed as inconclusive are left out. Where a call stands in place of a potency, no number is given. Activity calls are given as the source filed them. Unless noted, calls come from the whole dose curve; as a rule, active = well fitted inhibition curve with a large enough effect in the repeat runs; inconclusive = weak or mixed curves; inactive = flat fitted curve, though single readings scatter. *1 amine or outer side, *2 acyl side, *3 side chain or, on linkers, in order; H or OH if unused. Where a SMILES comes first, the peptide text is derived from it. Bridges are numbered along the chain shown (N, C = ends). [ ]: non-standard residue; d: D form. The star is where a group is joined. ξ: configuration not given here. X10 = NC1=NCCC(C(N[*:1])C(=O)[*:2])N1; ΔAla(3-NHCONH2) = NC(=O)NC=C(N)C(=O)O; ξβ3hOrn = NCCCC(N)CC(=O)*; Dap = NC[CH](N)C(=O)O

Test system in one experiment: not listed separately
The experiment can be described thus: A High-Content qHTS Against Drug Library for the Identification of Small Molecules that Inhibit DYT1 Early Onset Primary Dystonia-Associated Cell Pathology (AID 1645839; calls by dose curve). As to conditions: HEK293 Flp-In EGFP-delE TorsinA, punctate imaging, 48 h; series mostly up to 46.1 µM. The method in brief:
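High-content imaging quantified EGFP-TorsinA mislocalization in HEK293-derived cells inducibly expressing DYT1 mutant torsinA, after 48 h exposure to compound given together with tetracycline induction. Cell count served as a toxicity channel alongside %pathology.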
As for `NC(=O)NS(=O)(=O)c1ccc(Cl)cc1`, the Potency result is “inactive”.

Take `OC[C@]1(O)OC[C@@H](O)[C@H](O)[C@@H]1O`: the Potency entry is “inactive”.

On to `CC(C)(C)C(=O)OCOC(=O)C1N2C(=O)CC2S(=O)(=O)C1(C)C` (configuration not stated), for which the Potency result was “inactive”.

Take `O=C1CC[C@H](C(=O)N2CCCCC2)N1`: the Potency result was “inactive”.

With `CCOC(=O)C(O)c1ccccc1` (configuration not stated), the Potency entry is “inactive”.

The next experiment deals with Cytochrome P450 2D6 (Homo sapiens) (UniProt P10635). As to the kind of experiment: Cytochrome P450 family 2 subfamily D member 6 (CYP2D6) small molecule antagonists: luciferase biochemical (cell-free) qHTS assay (AID 1645840). Note: nearly all actives have a fitted effect of over 55% in size. Note: potency is the fitted concentration of half-maximal effect. Conditions: P450-Glo CYP2D6 enzyme, luciferin luminescence, 1 h; series mostly up to 57.4 µM. The method, boiled down: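 P450-Glo CYP2D6 system: proluciferin substrate converted by enzyme to luciferin, read by luminescence proportional to activity. Enzyme-substrate mix with compound 10 min at room temperature, then NADPH regeneration 1 h before detection reagent.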
Chain of Cytochrome P450 2D6 (Homo sapiens) (P10635 whole entry, looked up): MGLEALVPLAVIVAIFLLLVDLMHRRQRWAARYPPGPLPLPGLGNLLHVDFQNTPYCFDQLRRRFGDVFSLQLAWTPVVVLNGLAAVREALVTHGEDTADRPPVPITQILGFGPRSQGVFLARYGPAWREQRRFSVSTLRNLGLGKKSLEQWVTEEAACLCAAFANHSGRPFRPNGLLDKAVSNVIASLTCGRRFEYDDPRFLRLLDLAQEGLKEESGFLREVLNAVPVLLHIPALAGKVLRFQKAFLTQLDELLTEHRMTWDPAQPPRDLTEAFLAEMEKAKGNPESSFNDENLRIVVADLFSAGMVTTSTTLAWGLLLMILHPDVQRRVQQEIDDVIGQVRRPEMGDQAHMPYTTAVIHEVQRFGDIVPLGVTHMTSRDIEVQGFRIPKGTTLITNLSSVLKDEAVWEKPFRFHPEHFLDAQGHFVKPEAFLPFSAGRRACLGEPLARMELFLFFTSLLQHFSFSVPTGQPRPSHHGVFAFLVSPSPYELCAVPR
In the case of `CN1C(CSCC(F)(F)F)Nc2cc(Cl)c(S(N)(=O)=O)cc2S1(=O)=O` (configuration not stated), the Potency entry was “inactive”.

Take `CCOC(=O)c1ccc(OCCN2C[C@H](O)[C@@H](O)[C@H](O)[C@H]2CO)cc1`: the Potency result was “inactive”.

`CCOC(=O)Oc1ccc(CCNC(=O)[C@H](CCSC)NC(C)=O)cc1OC(=O)OCC`: the Potency result was “inactive”.

With `CC(=O)Nc1ccn(C2COC(COC(=O)c3ccccc3)O2)c(=O)n1` (configuration not stated), the Potency result is “inactive”.

For `Cc1cnc(NS(=O)(=O)c2ccc(N)cc2)nc1`, the Potency result is “inactive”.

On to `CNC(=O)c1c(I)c(NC(C)=O)c(I)c(C(=O)O)c1I`, for which the Potency entry is “inactive”.

On to `CC(=O)CC/C=C(\C)CC/C=C(\C)CC/C=C(\C)CCC=C(C)C`, for which the Potency entry is “inactive”.

Turning to `Nc1nnnn1-c1ccccc1`, the Potency entry was “inactive”.

On to `Nc1nc(=O)n([C@@H]2O[C@H](CO)[C@@H](O)[C@@H]2F)cc1I`, for which the Potency entry is “inactive”.

For `CC(=O)OC[C@H]1O[C@@H](OC(C)=O)[C@H](OC(C)=O)[C@@H]1OC(C)=O`, the Potency result is “inactive”.

As for `NCCCC(N)CC(=O)NCC1NC(=O)C(CO)NC(=O)C(N)CNC(=O)C(C2CCN=C(N)N2)NC(=O)C(=CNC(N)=O)NC1=O` (stereo not drawn) (H-[Dap]S[Dap](ξβ3hOrn)[ΔAla(3-NHCONH2)][X10]; lactam 1-C; configuration not given here), the activity change, negative = inhibition is 0.741% [at 0.91 µM] (inactive).

For `O=C(CCCl)NCc1ccccc1`, the Potency entry is “inactive”.

With `CC(C)(C)c1cc(C=O)cc(C(C)(C)C)c1O`, the Potency entry is “inactive”.

With `N#CC1(c2ccc(F)cc2)CCC(=O)CC1`, the Potency result was “inactive”.

`COC(=O)CCCCC(CCSS/C(CCO)=C(\C)N(C=O)Cc1cnc(C)nc1N)SC(C)=O` (configuration not stated): the Potency result is “inactive”.

For the compound `CCCOc1ccc2c(c1)CC[C@@H]1[C@@H]2CC[C@]2(C)C(OC)CC[C@@H]12` (some centres not stated), the Potency was 15.5 µM (active).

On to `CN(C)CCCOC1(Cc2ccccc2)CCCCCC1`, for which the Potency was 2.19 µM (active).

With `O=C(C1CCCCC1)N1CC(=O)N2CCCc3ccccc3C2C1` (configuration not stated), the Potency entry is “inactive”.

With `CCCCOC(=O)CCCCCCCCC(=O)OCCCC`, the Potency entry is “inactive”.

On to `CC(=O)Nc1c(I)c(NC(C)=O)c(I)c(C(=O)O)c1I`, for which the Potency result was “inactive”.

On to `CN(C)[C@@H]1C(=O)C(C(N)=O)=C(O)[C@@]2(O)C(=O)C3=C(O)c4c(O)cccc4C[C@H]3C[C@@H]12`, for which the Potency result was “inactive”.

For `CC1(C)S[C@@H]2[C@H](NC(=O)C(c3ccccc3)S(=O)(=O)O)C(=O)N2[C@H]1C(=O)O` (some centres not stated), the Potency result is “inactive”.

Consider `O=C(O)Cn1c(=O)n(Cc2ccc(Br)cc2F)c(=O)c2ccc(Cl)cc21`, for which the Potency entry is “inactive”.

As for `CCCC(=O)c1cc(O)c(O)cc1O`, the Potency was 31.7 µM (active).

Take `CC(C)(C)C1CCC(CC2=C(O)c3ccccc3C(=O)C2=O)CC1` (configuration not stated): the Potency result was “inactive”.

As to `O=P(O)(O)OCC(O)CO` (configuration not stated), the Potency entry is “inactive”.

Turning to `Cc1ccc(-c2ccccc2C#N)cc1`, the Potency entry is “inactive”.

`N=C(N)c1ccc(OCCCOc2ccc(C(=N)N)cc2)cc1`: the Potency entry was “inactive”.

Regarding `CC(=O)O[C@@H]1C(=O)O[C@@H]2[C@H]1OC(=O)[C@@H]2OC(C)=O`, the Potency result was “inactive”.

Regarding `CC(C)C[C@H](NC(=O)CNC(=O)[C@H](Cc1ccc(O)cc1)NC(=O)[C@H](CO)NC(=O)[C@H](Cc1c[nH]c2ccccc12)NC(=O)[C@H](Cc1cnc[nH]1)NC(=O)[C@@H]1CCC(=O)N1)C(=O)N[C@@H](CCCN=C(N)N)C(=O)N1CCC[C@H]1C(=O)NCC(N)=O` (stereo in doubt), the Potency entry is “inactive”.

For `Brc1ccccc1-c1ccccc1`, the Potency result was “inactive”.

For the compound `COC(=O)c1cc(Cl)c(NC(C)=O)cc1OC`, the Potency result was “inactive”.

In the case of `NC(=O)NS(=O)(=O)c1ccc(Cl)cc1`, the Potency result is “inactive”.

`OC[C@]1(O)OC[C@@H](O)[C@H](O)[C@@H]1O`: the Potency result is “inactive”.

Turning to `CC(C)(C)C(=O)OCOC(=O)C1N2C(=O)CC2S(=O)(=O)C1(C)C` (configuration not stated), the Potency entry is “inactive”.

Take `O=C1CC[C@H](C(=O)N2CCCCC2)N1`: the Potency entry was “inactive”.

For the compound `CCOC(=O)C(O)c1ccccc1` (configuration not stated), the Potency entry was “inactive”.

The values above are taken from PubChem BioAssay (NCATS).
